According to ChEMBL document CHEMBL2218924, “A broad activity screen in support of a chemogenomic map for kinase signalling research and drug discovery” (Biochem J, 2013):

Molecular target: Tyrosine-protein kinase HCK (Homo sapiens) (UniProt P08631)
Conditions: at 10 µM

Sequence of Tyrosine-protein kinase HCK (Homo sapiens) (P08631 2-526 limits assumed): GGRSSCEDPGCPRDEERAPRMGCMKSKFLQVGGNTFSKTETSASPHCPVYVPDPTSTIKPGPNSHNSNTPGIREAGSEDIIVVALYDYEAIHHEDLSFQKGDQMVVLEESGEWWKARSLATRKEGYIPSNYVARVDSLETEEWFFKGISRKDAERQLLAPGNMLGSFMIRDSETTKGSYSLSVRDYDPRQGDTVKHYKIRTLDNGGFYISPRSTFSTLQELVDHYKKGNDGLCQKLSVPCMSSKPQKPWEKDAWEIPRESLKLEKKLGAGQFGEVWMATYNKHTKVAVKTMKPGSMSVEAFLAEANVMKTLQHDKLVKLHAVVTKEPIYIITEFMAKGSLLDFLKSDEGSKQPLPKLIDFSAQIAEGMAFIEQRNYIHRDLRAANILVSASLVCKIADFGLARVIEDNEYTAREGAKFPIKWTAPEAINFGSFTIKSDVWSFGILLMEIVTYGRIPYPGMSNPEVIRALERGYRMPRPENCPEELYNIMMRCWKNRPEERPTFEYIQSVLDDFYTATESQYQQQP

Row | SMILES | residual activity [%]
1 | O=C(Nc1cccc(Nc2cc(Nc3cccc(C(F)(F)F)c3)ncn2)c1)C1CC1 | 52
2 | COc1ccc(CNc2nc(N(CCO)CCO)nc3c2ncn3C(C)C)cc1 | 56
3 | O=c1cc(-c2cccc3c2Sc2ccccc2S3)oc(N2CCOCC2)c1 | 82
4 | COc1ccc(S(=O)(=O)N(CCO)c2ccccc2CN(C)C/C=C/c2ccc(Cl)cc2)cc1 | 45
5 | Cn1cnc2cc3c(Nc4cccc(Br)c4)ncnc3cc21 | 21
6 | NC(=O)c1ccc2[nH]c(-c3ccc(Oc4ccc(Cl)cc4)cc3)nc2c1 | 60
7 | CCC(=O)Nc1ccc2ncnc(Nc3cccc(Br)c3)c2c1 | 45
8 | CN(C)c1ccc(/C=C2\C(=O)Nc3ccccc32)cc1 | 32
9 | Nc1ccc2ncnc(NCCc3ccc(Oc4ccccc4)cc3)c2c1 | 32
10 | O=Nc1c(-c2c(O)[nH]c3ccccc23)[nH]c2ccccc12 | 5
11 | CO[C@H]1C[C@@H]2CC[C@@H](C)[C@@](O)(O2)C(=O)C(=O)N2CCCC[C@H]2C(=O)O[C@H]([C@H](C)C[C@@H]2CC[C@@H](O)[C@H](OC)C2)CC(=O)[C@H](C)/C=C(\C)[C@@H](O)[C@@H](OC)C(=O)[C@H](C)C[C@H](C)/C=C/C=C/C=C/1C | 81
12 | Cc1nc2cc3nc(-c4cccs4)cnc3cc2n1C | 67
13 | COc1ccc(C(=O)Nc2sc3c(c2C(N)=O)CCCC3)cc1OC | 70
14 | O=C1Nc2ccccc2/C1=C1/Nc2ccccc2/C1=N\OCCC(O)CO (stereo not given) | 0
15 | c1ccc(-c2n[nH]cc2-c2ccnc3ccccc23)nc1 | 72
16 | COc1cccc(-c2cc(=O)c3ccccc3o2)c1N | 87
17 | O=C1NC(=O)/C(=C/c2ccc3c(c2)OC(F)(F)O3)S1 | 46
18 | Oc1ccc(Nc2nc(-c3ccc(Cl)cc3)cs2)cc1 | 69

Row | SMILES | residual activity [%]
19 | Oc1ccc(-c2nc(-c3ccc(F)cc3)c(-c3ccncc3)[nH]2)cc1 | 24
20 | Cn1nc2c3c(cccc31)C(=O)c1ccccc1-2 | 53
21 | O=C1NC(=O)c2c1c1c3ccccc3[nH]c1c1[nH]c3cc(Br)ccc3c21 | 56
22 | COc1cc2ncnc(Nc3ccc(O)c(Br)c3)c2cc1OC | 4
23 | N#C/C(=C(\N)Sc1ccc(N)cc1)c1ccccc1C(F)(F)F | 41
24 | O=C1Nc2cc(Br)ccc2/C1=C1/Nc2ccccc2/C1=N\O | 1
25 | O=C(O)c1ccc2c3c1cccc3c(=O)n1c3ccccc3nc21 | 81
26 | Cc1ccc(S(=O)(=O)/C=C/C#N)cc1 | 82
27 | CNc1cc2c(Nc3cccc(Br)c3)ncnc2cn1 | 30
28 | O=c1c2ccccc2[nH]c(=S)n1CCN1CCC(=C(c2ccc(F)cc2)c2ccc(F)cc2)CC1 | 38
29 | Oc1c2ccccc2c2c3c(cccc13)N=N2 | 27
30 | Cc1cc2ncc(-c3ccccc3)nc2cc1C | 55
31 | O=C1c2ccccc2-[n+]2ccc3c([nH]c4ccccc43)c21 | 57
32 | CC(C)n1cnc2/c(=N/c3cccc(Cl)c3)nc(NCCO)[nH]c21 | 13
33 | O=C1NC(=O)/C(=C\c2ccc3nccnc3c2)S1 | 57
34 | Nc1n[nH]c2nnc(-c3c(-c4ccccc4)nn4ccccc34)cc12 | 40
35 | Cn1cc(/C=C2\C(=O)Nc3ccc(S(N)(=O)=O)cc32)c2ccccc21 | 5

Molecular target: Tyrosine-protein kinase HCK (Homo sapiens) (UniProt P08631)
Conditions: at 1 µM

Row | SMILES | residual activity [%]
36 | O=C(Nc1cccc(Nc2cc(Nc3cccc(C(F)(F)F)c3)ncn2)c1)C1CC1 | 98
37 | COc1ccc(CNc2nc(N(CCO)CCO)nc3c2ncn3C(C)C)cc1 | 102
38 | O=c1cc(-c2cccc3c2Sc2ccccc2S3)oc(N2CCOCC2)c1 | 101
39 | COc1ccc(S(=O)(=O)N(CCO)c2ccccc2CN(C)C/C=C/c2ccc(Cl)cc2)cc1 | 98
40 | Cn1cnc2cc3c(Nc4cccc(Br)c4)ncnc3cc21 | 51
41 | NC(=O)c1ccc2[nH]c(-c3ccc(Oc4ccc(Cl)cc4)cc3)nc2c1 | 96
42 | CCC(=O)Nc1ccc2ncnc(Nc3cccc(Br)c3)c2c1 | 86
43 | CN(C)c1ccc(/C=C2\C(=O)Nc3ccccc32)cc1 | 102
44 | Nc1ccc2ncnc(NCCc3ccc(Oc4ccccc4)cc3)c2c1 | 97
45 | O=Nc1c(-c2c(O)[nH]c3ccccc23)[nH]c2ccccc12 | 8
46 | CO[C@H]1C[C@@H]2CC[C@@H](C)[C@@](O)(O2)C(=O)C(=O)N2CCCC[C@H]2C(=O)O[C@H]([C@H](C)C[C@@H]2CC[C@@H](O)[C@H](OC)C2)CC(=O)[C@H](C)/C=C(\C)[C@@H](O)[C@@H](OC)C(=O)[C@H](C)C[C@H](C)/C=C/C=C/C=C/1C | 99
47 | Cc1nc2cc3nc(-c4cccs4)cnc3cc2n1C | 90
48 | COc1ccc(C(=O)Nc2sc3c(c2C(N)=O)CCCC3)cc1OC | 95
49 | O=C1Nc2ccccc2/C1=C1/Nc2ccccc2/C1=N\OCCC(O)CO (stereo not given) | 8
50 | c1ccc(-c2n[nH]cc2-c2ccnc3ccccc23)nc1 | 100
51 | COc1cccc(-c2cc(=O)c3ccccc3o2)c1N | 106
52 | O=C1NC(=O)/C(=C/c2ccc3c(c2)OC(F)(F)O3)S1 | 115
53 | Oc1ccc(Nc2nc(-c3ccc(Cl)cc3)cs2)cc1 | 97

Row | SMILES | residual activity [%]
54 | Oc1ccc(-c2nc(-c3ccc(F)cc3)c(-c3ccncc3)[nH]2)cc1 | 98
55 | Cn1nc2c3c(cccc31)C(=O)c1ccccc1-2 | 96
56 | O=C1NC(=O)c2c1c1c3ccccc3[nH]c1c1[nH]c3cc(Br)ccc3c21 | 97
57 | COc1cc2ncnc(Nc3ccc(O)c(Br)c3)c2cc1OC | 29
58 | N#C/C(=C(\N)Sc1ccc(N)cc1)c1ccccc1C(F)(F)F | 99
59 | O=C1Nc2cc(Br)ccc2/C1=C1/Nc2ccccc2/C1=N\O | 1
60 | O=C(O)c1ccc2c3c1cccc3c(=O)n1c3ccccc3nc21 | 104
61 | Cc1ccc(S(=O)(=O)/C=C/C#N)cc1 | 98
62 | CNc1cc2c(Nc3cccc(Br)c3)ncnc2cn1 | 62
63 | O=c1c2ccccc2[nH]c(=S)n1CCN1CCC(=C(c2ccc(F)cc2)c2ccc(F)cc2)CC1 | 101
64 | Oc1c2ccccc2c2c3c(cccc13)N=N2 | 80
65 | Cc1cc2ncc(-c3ccccc3)nc2cc1C | 105
66 | O=C1c2ccccc2-[n+]2ccc3c([nH]c4ccccc43)c21 | 89
67 | CC(C)n1cnc2/c(=N/c3cccc(Cl)c3)nc(NCCO)[nH]c21 | 57
68 | O=C1NC(=O)/C(=C\c2ccc3nccnc3c2)S1 | 105
69 | Nc1n[nH]c2nnc(-c3c(-c4ccccc4)nn4ccccc34)cc12 | 87
70 | Cn1cc(/C=C2\C(=O)Nc3ccc(S(N)(=O)=O)cc32)c2ccccc21 | 56
